# ± gives the standard deviation of the averaged measurements.
# Assays:
# Assay in all cases: promoter activity interaction Z-score (Lux/OD deviation from empty-vector control); higher = stronger promoter induction by the compound
# [1] = tested on: E. coli BW25113 tolCp lux reporter
# Outline: (§1)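 Four 1:2 dilutions of each compound were tested in biological duplicates on E. coli BW25113 carrying low-copy luxCDABE promoter reporters, either wild type or deleted for one of three genes. Cultures of 40 µl LB Lennox in 384-well plates were kept at 37°C and read for OD600 and luminescence every 30 min for 12 h. Integration windows were 0–8 h for wild type and 1–9 h for deletion strains, and wells under 10% of the median growth value were discarded. The score is a Z-transformed residual of growth-normalised luminescence relative to a control fit.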
# [2] = tested on: E. coli BW25113 acrABp lux reporter
# Outline: as §1
# [3] = tested on: E. coli BW25113 marRABp lux reporter
# Outline: as §1
# [4] = tested on: E. coli BW25113 micFp lux reporter
# Outline: as §1
# [5] = tested on: E. coli BW25113 ompFp lux reporter
# Outline: as §1
# [6] = tested on: E. coli BW25113 robp lux reporter
# Outline: as §1
# [7] = tested on: E. coli BW25113 soxSp lux reporter
# Outline: as §1
# [8] = 23.5 µg/ml, genetic background: wild type
# [9] = 23.5 µg/ml, genetic background: ΔmarA
# [10] = 23.5 µg/ml, genetic background: Δrob
# [11] = 23.5 µg/ml, genetic background: ΔsoxS
# [12] = 47.1 µg/ml, genetic background: wild type
# [13] = 47.1 µg/ml, genetic background: ΔmarA
# [14] = 47.1 µg/ml, genetic background: Δrob
# [15] = 47.1 µg/ml, genetic background: ΔsoxS
# [16] = 94.1 µg/ml, genetic background: wild type
# [17] = 94.1 µg/ml, genetic background: ΔmarA
# [18] = 94.1 µg/ml, genetic background: Δrob
# [19] = 94.1 µg/ml, genetic background: ΔsoxS
# [20] = 188.3 µg/ml, genetic background: wild type
# [21] = 188.3 µg/ml, genetic background: ΔmarA
# [22] = 188.3 µg/ml, genetic background: Δrob
# [23] = 188.3 µg/ml, genetic background: ΔsoxS
smiles,measurement,setting,value
C[C@]12CC[C@@H]3c4ccc(O)cc4CC[C@H]3[C@@H]1CC[C@@H]2O [Estradiol],promoter activity interaction Z-score,"[1]; 68.1 µg/ml, genetic background: Δrob",0.143 ± 0.3
same,promoter activity interaction Z-score,"[1]; 68.1 µg/ml, genetic background: ΔsoxS",0.521 ± 0.57
same,promoter activity interaction Z-score,"[1]; 136.2 µg/ml, genetic background: wild type",0.506 ± 0.79
same,promoter activity interaction Z-score,"[1]; 136.2 µg/ml, genetic background: ΔmarA",-0.446 ± 0.55
same,promoter activity interaction Z-score,"[1]; 136.2 µg/ml, genetic background: Δrob",-0.721 ± 0.35
same,promoter activity interaction Z-score,"[1]; 136.2 µg/ml, genetic background: ΔsoxS",0.191 ± 0.75
C[C@H](CCC(=O)O)[C@H]1CC[C@H]2[C@@H]3CC[C@@H]4C[C@H](O)CC[C@]4(C)[C@H]3CC[C@]12C [Lithocholic acid],promoter activity interaction Z-score,[2]; [8],0.128 ± 0.083
same,promoter activity interaction Z-score,[2]; [9],1.34 ± 2.3
same,promoter activity interaction Z-score,[2]; [10],0.0671 ± 0.095
same,promoter activity interaction Z-score,[2]; [11],-0.142 ± 0.031
same,promoter activity interaction Z-score,[2]; [12],0.171 ± 0.17
same,promoter activity interaction Z-score,[2]; [13],0.66 ± 0.77
same,promoter activity interaction Z-score,[2]; [14],0.304 ± 0.021
same,promoter activity interaction Z-score,[2]; [15],-0.0227 ± 0.072
same,promoter activity interaction Z-score,[2]; [16],-0.00199 ± 0.34
same,promoter activity interaction Z-score,[2]; [17],0.576 ± 0.88
same,promoter activity interaction Z-score,[2]; [18],-0.304 ± 0.19
same,promoter activity interaction Z-score,[2]; [19],-0.652 ± 0.55
same,promoter activity interaction Z-score,[2]; [20],-0.12 ± 0.18
same,promoter activity interaction Z-score,[2]; [21],0.897 ± 2.2
same,promoter activity interaction Z-score,[2]; [22],-0.207 ± 0.095
same,promoter activity interaction Z-score,[2]; [23],-0.566 ± 1.5
same,promoter activity interaction Z-score,[3]; [8],0.0125 ± 0.049
same,promoter activity interaction Z-score,[3]; [9],0.215 ± 0.24
same,promoter activity interaction Z-score,[3]; [10],0.171 ± 0.16
same,promoter activity interaction Z-score,[3]; [11],-0.00159 ± 0.033
same,promoter activity interaction Z-score,[3]; [12],0.0767 ± 0.14
same,promoter activity interaction Z-score,[3]; [13],0.199 ± 0.2
same,promoter activity interaction Z-score,[3]; [14],0.159 ± 0.08
same,promoter activity interaction Z-score,[3]; [15],0.29 ± 0.41
same,promoter activity interaction Z-score,[3]; [16],-0.14 ± 0.0041
same,promoter activity interaction Z-score,[3]; [17],-0.0736 ± 0.21
same,promoter activity interaction Z-score,[3]; [18],0.0252 ± 0.008
same,promoter activity interaction Z-score,[3]; [19],-0.23 ± 0.21
same,promoter activity interaction Z-score,[3]; [20],-0.189 ± 0.024
same,promoter activity interaction Z-score,[3]; [21],0.0134 ± 0.26
same,promoter activity interaction Z-score,[3]; [22],0.123 ± 0.086
same,promoter activity interaction Z-score,[3]; [23],0.0918 ± 0.55
same,promoter activity interaction Z-score,[4]; [8],-0.113 ± 0.26
same,promoter activity interaction Z-score,[4]; [9],0.16 ± 0.35
same,promoter activity interaction Z-score,[4]; [10],0.238 ± 0.17
same,promoter activity interaction Z-score,[4]; [11],-0.193 ± 0.12
same,promoter activity interaction Z-score,[4]; [12],0.314 ± 0.66
same,promoter activity interaction Z-score,[4]; [13],0.226 ± 0.41
same,promoter activity interaction Z-score,[4]; [14],0.0535 ± 0.017
same,promoter activity interaction Z-score,[4]; [15],0.243 ± 0.36
same,promoter activity interaction Z-score,[4]; [16],0.275 ± 0.18
same,promoter activity interaction Z-score,[4]; [17],0.187 ± 0.33
same,promoter activity interaction Z-score,[4]; [18],0.0887 ± 0.27
same,promoter activity interaction Z-score,[4]; [19],-0.363 ± 0.17
same,promoter activity interaction Z-score,[4]; [20],-0.215 ± 0.76
same,promoter activity interaction Z-score,[4]; [21],0.379 ± 0.47
same,promoter activity interaction Z-score,[4]; [22],-0.0294 ± 0.12
same,promoter activity interaction Z-score,[4]; [23],-0.253 ± 0.14
same,promoter activity interaction Z-score,[5]; [8],-0.331 ± 0.28
same,promoter activity interaction Z-score,[5]; [9],0.388 ± 0.35
same,promoter activity interaction Z-score,[5]; [10],0.233 ± 0.41
same,promoter activity interaction Z-score,[5]; [11],-0.266 ± 0.66
same,promoter activity interaction Z-score,[5]; [12],-0.361 ± 0.42
same,promoter activity interaction Z-score,[5]; [13],-0.326 ± 0.22
same,promoter activity interaction Z-score,[5]; [14],0.512 ± 0.58
same,promoter activity interaction Z-score,[5]; [15],0.0216 ± 0.97
same,promoter activity interaction Z-score,[5]; [16],-1.02 ± 0.35
same,promoter activity interaction Z-score,[5]; [17],-0.0279 ± 0.11
same,promoter activity interaction Z-score,[5]; [18],-0.2 ± 0.59
same,promoter activity interaction Z-score,[5]; [19],-1.15 ± 0.78
same,promoter activity interaction Z-score,[5]; [20],-0.885 ± 0.27
same,promoter activity interaction Z-score,[5]; [21],-0.942 ± 0.53
same,promoter activity interaction Z-score,[5]; [22],-0.571 ± 0.34
same,promoter activity interaction Z-score,[5]; [23],-0.828 ± 0.72
same,promoter activity interaction Z-score,[6]; [8],0.566 ± 0.055
same,promoter activity interaction Z-score,[6]; [9],1.44 ± 0.64
same,promoter activity interaction Z-score,[6]; [10],0.487 ± 0.029
same,promoter activity interaction Z-score,[6]; [11],0.99 ± 0.62
same,promoter activity interaction Z-score,[6]; [12],-0.0796 ± 0.041
same,promoter activity interaction Z-score,[6]; [13],0.19 ± 0.14
same,promoter activity interaction Z-score,[6]; [14],0.443 ± 0.039
same,promoter activity interaction Z-score,[6]; [15],1.04 ± 0.47
same,promoter activity interaction Z-score,[6]; [16],-0.0166 ± 0.45
same,promoter activity interaction Z-score,[6]; [17],1.08 ± 0.44
same,promoter activity interaction Z-score,[6]; [18],0.223 ± 0.44
same,promoter activity interaction Z-score,[6]; [19],0.195 ± 0.21
same,promoter activity interaction Z-score,[6]; [20],-0.492 ± 1.1
same,promoter activity interaction Z-score,[6]; [21],0.59 ± 0.34
same,promoter activity interaction Z-score,[6]; [22],0.0946 ± 0.17
same,promoter activity interaction Z-score,[6]; [23],0.391 ± 0.17
same,promoter activity interaction Z-score,[7]; [8],0.313 ± 0.3
same,promoter activity interaction Z-score,[7]; [9],-0.0502 ± 0.087
same,promoter activity interaction Z-score,[7]; [10],0.0422 ± 0.029
same,promoter activity interaction Z-score,[7]; [11],0.057 ± 0.13
same,promoter activity interaction Z-score,[7]; [12],-0.126 ± 0.1
same,promoter activity interaction Z-score,[7]; [13],-0.195 ± 0.067
same,promoter activity interaction Z-score,[7]; [14],0.0214 ± 0.095
same,promoter activity interaction Z-score,[7]; [15],-0.0763 ± 0.36
same,promoter activity interaction Z-score,[7]; [16],-0.137 ± 0.33
same,promoter activity interaction Z-score,[7]; [17],-0.217 ± 0.014
same,promoter activity interaction Z-score,[7]; [18],-0.165 ± 0.32
same,promoter activity interaction Z-score,[7]; [19],-0.531 ± 0.61
same,promoter activity interaction Z-score,[7]; [20],-0.578 ± 0.011
same,promoter activity interaction Z-score,[7]; [21],-0.284 ± 0.089
same,promoter activity interaction Z-score,[7]; [22],-0.408 ± 0.33
same,promoter activity interaction Z-score,[7]; [23],-0.418 ± 0.97
same,promoter activity interaction Z-score,[1]; [8],0.238 ± 0.82
same,promoter activity interaction Z-score,[1]; [9],1.52 ± 0.56
same,promoter activity interaction Z-score,[1]; [10],0.914 ± 0.84
same,promoter activity interaction Z-score,[1]; [11],0.608 ± 1.3
same,promoter activity interaction Z-score,[1]; [12],-0.0238 ± 0.039
same,promoter activity interaction Z-score,[1]; [13],0.952 ± 0.099
same,promoter activity interaction Z-score,[1]; [14],1.24 ± 0.98
same,promoter activity interaction Z-score,[1]; [15],1.3 ± 0.12
same,promoter activity interaction Z-score,[1]; [16],0.429 ± 0.87
same,promoter activity interaction Z-score,[1]; [17],1.04 ± 0.5
same,promoter activity interaction Z-score,[1]; [18],0.552 ± 0.78
same,promoter activity interaction Z-score,[1]; [19],0.284 ± 0.072
same,promoter activity interaction Z-score,[1]; [20],0.995 ± 0.41
same,promoter activity interaction Z-score,[1]; [21],0.554 ± 0.33
same,promoter activity interaction Z-score,[1]; [22],0.54 ± 0.74
same,promoter activity interaction Z-score,[1]; [23],0.774 ± 1.2
